From PubChem BioAssay
Activity calls are given as the source filed them.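 Rule for the calls: active = calcium signal rise above buffer-control mean plus 5 SD in both duplicates, and also a hit in the primary screen; inactive = the rest.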

Biological target: Short transient receptor potential channel 4 (Mus musculus) (UniProt Q9QUQ5)
Experiment: calcium flux activators in TRPC4/5HT1a cells, counter-screen for TRPC4 activator project, cell-based, second counter screen, HEK293 TRPC4/5HT1a, Fluo-4 (AID 434977)
Settings: Fluo-4 calcium flux, at 10 µM

Row | Structure (SMILES) | outcome
1 | CCC(O)(c1ccc(OC)cc1)C(CN1CCOCC1)c1ccccc1 (stereo not given) | inactive
2 | COc1ccc(Nc2cc(C)nc3ccc(OC)cc23)cc1 | inactive
3 | Cc1ccc(C(C)(C)C)cc1S(=O)(=O)Nc1nc2ccccc2nc1Cl | inactive
4 | CN(C)C(CNC(=O)c1ccccc1OCc1ccc(Cl)cc1)c1ccco1 (stereo not given) | inactive
5 | COc1ccc(-c2csc(NC(=O)Cc3cccc4ccccc34)c2C(=O)O)cc1 | inactive
6 | CC1CCN(C(C)C(=O)Nc2ccccc2-c2ccccc2)CC1 (stereo not given) | inactive
7 | O=c1c2ccccc2nc(SCc2ccccc2)n1CC1CCCO1 (stereo not given) | inactive
8 | CC(=O)Nc1cccc(C(=O)NCC2(N3CCCCC3)CCCCC2)c1 | inactive
9 | Cc1ccn2cc(CCNC(=O)c3ccc(Br)o3)nc2c1 | inactive
10 | CCOc1ccc2ccccc2c1CNCCc1ccc(S(N)(=O)=O)cc1 | inactive
11 | CCc1cccc(OCC(=O)Nc2ccc(C(=O)O)cc2NC(=O)COc2cccc(CC)c2)c1 | inactive
12 | COc1ccc(CN2CCN(C(=O)c3ccc(F)cc3)CC2)c(OC)c1 | inactive
13 | CCOc1ccc(Br)cc1/C=N/O | inactive
14 | CCC1CCCCN1Cc1nc2c(c(=O)n(C)c(=O)n2C)n1Cc1ccccc1 (stereo not given) | inactive
15 | O=C(c1ccc2c(c1)OCO2)C1CCCN(Cc2ccccc2OC(F)F)C1 (stereo not given) | inactive
16 | O=C(Nc1ccccc1N1CCN(C(=O)c2ccccc2)CC1)c1ccc(Br)o1 | inactive
17 | Cc1ccc(C(=O)C2=C(O)C(=O)N(Cc3cccnc3)C2c2ccc(Cl)c(Cl)c2)o1 (stereo not given) | inactive
18 | Cc1cccc(CCN(C(=O)c2snc(C(N)=O)c2N)C(C(=O)NCC2CCCO2)c2ccc(F)cc2)c1 (stereo not given) | inactive
19 | Cc1ccc(NC(=O)c2cc(N3C(=O)C=CC3=O)ccc2N2CCOCC2)cc1 | inactive
20 | Fc1ccccc1Sc1ccccc1CNC1=NCCN1 | inactive

Row | Structure (SMILES) | outcome
21 | CC(C)C(NC(=O)c1ccc(C(C)(C)C)cc1)C(=O)NCC(c1ccccc1)N(C)C (stereo not given) | inactive
22 | COCCn1c(SCC(=O)c2ccccc2)nc2ccccc2c1=O | inactive
23 | COc1ccc(SC[C@H](Cc2ccccc2)N2CCN(C)CCC2=O)cc1 | inactive
24 | O=C(CCCSc1nc2ccccc2[nH]1)NCc1ccccc1Cl | inactive
25 | CCOC(=O)C1(Cc2ccccc2)CCN(CC2CC=CCC2)CC1 (stereo not given) | inactive
26 | CCn1c(NCc2c[nH]c3ccccc23)nc2ccccc21 | inactive
27 | COc1ccc(C(CNC(=O)c2oc3ccc(F)cc3c2C)N2CCCCC2)cc1 (stereo not given) | inactive
28 | CCC(=O)N1CCc2cc(S(=O)(=O)NCCN3CCCCC3CC)ccc21 (stereo not given) | inactive
29 | Nc1cc(N2CCCCC2)c([N+](=O)[O-])cc1Cl | inactive
30 | Cc1c(CCOC(=O)c2cccc([N+](=O)[O-])c2)sc[n+]1CC(=O)c1ccccc1 | inactive
31 | CCOc1cc(CNCCCN2CCOCC2)cc(Br)c1OCc1ccccc1Cl | inactive
32 | Cc1ccc(Sc2ccc(CO)cc2[N+](=O)[O-])cc1 | inactive
33 | Cc1ccc(Cn2c(Cc3ccccc3)nc3ccccc32)cc1 | inactive
34 | CC1CCc2c(sc(/N=C/N(C)C)c2C#N)C1 (stereo not given) | inactive
35 | COc1ccccc1N1CCN(CC(C)N(C(=O)C2CCCCC2)c2ccccn2)CC1 (stereo not given) | inactive
36 | CCN(CC)c1ncnc2scc(C3COc4ccccc4O3)c12 (stereo not given) | inactive
37 | COc1ccc(Sc2nc(-c3ccccc3)ncc2C(=O)O)cc1 | inactive
38 | Cc1cccc(CN2CCCC(C(=O)Nc3ccccc3Oc3cccnc3)C2)c1 (stereo not given) | inactive
39 | Cn1nnnc1SCCNCc1ccccc1OCc1ccc(Cl)cc1 | inactive
40 | O=C(C[n+]1cccc(CNC(=O)c2ccc(OC(F)F)cc2)c1)Nc1ccc(SC(F)F)cc1 | inactive
